TDP1 cell CPT = DT40-hTDP1 cell growth loss with CPT; chicken DT40 Tdp1-/-;hTDP1 cells + 20 nM CPT, ATP luminescence, 48 h; Potency, µM (highest dose often 46.2 µM), actives largely listed as inhibitors; 12% of 420,000 active; AID 686979; also: nearly all actives have a fitted effect of over 55% in size
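Chicken DT40 Tdp1-/- cells complemented with human TDP1, 400 cells/well, exposed to compounds plus 20 nM camptothecin for at least 48 h at 37 C; viability read as ATP content by CellTiter-Glo luminescence.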
Gal4-VP16 FLuc = counter-screen for ROR gamma inhibitors: Gal4-VP16 reporter; Potency, µM (series often up to 53.6 µM), most hits filed as inhibitors; Drosophila S2 Gal4-VP16 UAS-luciferase, luminescence, 20 h; 3.5% of 310,000 active;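 also: Gal4-VP16 expression switched on by copper sulfate through the metallothionein promoter; nearly all actives have a fitted effect of over 50% in size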
DT40 TDP1 no CPT = qHTS for Inhibitors of human tyrosyl-DNA phosphodiesterase 1 (TDP1): qHTS in cells in absence of CPT | 15% of 420,000 active | Potency, µM (doses to about 46.2 µM), hits mostly inhibitors | DT40 Tdp1-/- hTDP1 cells, no CPT, ATP luminescence, 48 h; also: nearly all actives have a fitted effect of over 55% in size
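Chicken DT40 Tdp1-/- cells complemented with human TDP1, screened without camptothecin (DMSO vehicle only), 400 cells/well. Compounds pin-transferred, cells incubated at 37 °C for at least 48 hr. Growth read as ATP-dependent luminescence (CellTiter-Glo, 30 min at RT).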
ELG1 repair inh = ELG1-dependent DNA repair inhibition | HEK293T ELG1-luciferase reporter, luminescence, 16 h; DNA damage induced by 5-fluorouridine | 2.3% of 330,000 active | Potency, µM (doses to about 46.1 µM), usual class: inhibitors; also: nearly all actives have a fitted effect of over 55% in size
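Luminescence from the luciferase reporter, measured 30 min after ONE-Glo reagent at room temperature, was the read-out. Beforehand, 2,000 cells per well were exposed for 16 hr at 37 °C to 5-fluorouridine together with compound or vehicle.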
RORg inh = ROR gamma (mouse) transcription inhibition. P51450. Drosophila S2 Gal4-RORgamma UAS-luciferase reporter, 20 h. Potency, µM (top dose mostly 53.6 µM), actives largely listed as inhibitors. 5.4% of 310,000 active; also: nearly all actives have a fitted effect of over 60% in size
Target sequence (P51450 whole entry, looked up, the tested form may be a part): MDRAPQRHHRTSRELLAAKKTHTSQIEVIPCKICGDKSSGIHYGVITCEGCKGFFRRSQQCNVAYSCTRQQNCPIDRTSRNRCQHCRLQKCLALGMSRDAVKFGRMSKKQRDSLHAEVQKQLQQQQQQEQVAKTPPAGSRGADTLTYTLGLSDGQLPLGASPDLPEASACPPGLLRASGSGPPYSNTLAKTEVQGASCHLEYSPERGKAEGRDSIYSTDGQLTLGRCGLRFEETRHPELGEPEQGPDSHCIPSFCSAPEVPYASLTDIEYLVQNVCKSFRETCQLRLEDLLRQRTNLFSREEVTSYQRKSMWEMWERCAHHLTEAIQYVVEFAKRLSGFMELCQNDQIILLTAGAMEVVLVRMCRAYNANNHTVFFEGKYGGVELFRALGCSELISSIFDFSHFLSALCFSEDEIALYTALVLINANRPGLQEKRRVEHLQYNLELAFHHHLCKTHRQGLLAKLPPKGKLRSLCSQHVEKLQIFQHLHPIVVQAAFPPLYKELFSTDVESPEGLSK
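Luminescence from a UAS-regulated Photinus luciferase reporter in stably transfected Drosophila Schneider cells is measured; decreased signal marks ROR gamma inhibition. Fusion expression is induced by 700 uM copper sulfate for 20 hr.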
IL-1B inflam inh = inhibitors of inflammasome signaling (IL-1 beta secretion); THP-1 LPS/ATP IL-1B secretion, AlphaLISA, 16 h; stronger effect = lower value; activity change, % at 57.5 µM; 4.7% of 360,000 active; AID 743279; in the data active = activity change below about -50%; inconclusive = mostly about -30% to -49%
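Secreted IL-1B measured by AlphaLISA bead assay after 16 h compound exposure of THP-1 cells; compounds (final up to 57.5 uM) added 1 h before LPS (250 ng/mL) and ATP (1.25 mM) stimulation; lower signal means less secretion.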
Hits are given with their value; n = inactive; u = inconclusive; x = no result given. Compounds with a hit are over-represented: about 21% of the library has one in this group of screens. Unless noted, calls follow the shape of the dose curve; as a rule, active = well fitted curve in the direction sought with a large enough effect; inconclusive = small, poorly fitted or top-dose-only effect, or another doubt; inactive = no such curve, though single readings can be large; an effect the other way counts as inactive or inconclusive.

SMILES	TDP1 cell CPT	Gal4-VP16 FLuc	DT40 TDP1 no CPT	ELG1 repair inh	RORg inh	IL-1B inflam inh
c1ccc(C[C@H]2CNCCN2CC2CCCCC2)cc1	u	x	16µM	n	x	n
CC(=O)Nc1cccc2c1C(=O)N(c1ccc(OC(C)=O)cc1)C2=O	n	n	n	n	n	n
Cc1cccc(OCC(=O)Nc2c(C(=O)N3CCN(c4ccccc4)CC3)oc3ccccc23)c1	u	x	23.1µM	x	x	x
O=C(NCc1cccnc1)C(=O)NCC(c1cccnc1)N1CCN(c2ccc(F)cc2)CC1 (stereo unspecified)	21µM	x	18µM	x	x	x
O=C(c1cccc(F)c1)N1CCC2(CC1)CN(c1ccc(-c3ccccc3)cc1)C2	u	15.8µM	14.6µM	x	n	x
Nc1c(N(CCCO)C(=O)CCCN2C(=O)c3cccc4cccc(c34)C2=O)c(=O)[nH]c(=O)n1Cc1ccccc1	10µM	x	u	x	x	n
COc1cccc(-n2cc(C(=O)NCCc3ccc(C)cc3)c3ccccc3c2=O)c1	8.2µM	x	10.3µM	x	x	x
CSc1cccc(NC(=S)NC(=O)CCc2ccccc2)c1	u	8.9µM	n	u	3.2µM	n
COCCCN1C(=O)c2ccc(C(=O)Nc3ccc(C)cc3C)cc2C1=O	n	n	n	n	n	n
Nc1c(N=Nc2ccccc2F)c(=O)[nH]n1-c1ccccc1	n	n	n	u	n	n
COc1cc(/C=C/c2ccc3c(Br)cc(Br)c(O)c3n2)ccc1O	3.3µM	0.32µM	5.2µM	u	0.4µM	n
N#Cc1ccc(C[C@H](C(=O)O)N2C(=O)c3ccc(C(=O)O)cc3C2=O)cc1	x	n	x	x	n	x
Cc1ccc(N(CC(=O)N2CCN(c3ccc(F)cc3)CC2)S(=O)(=O)c2c(C)noc2C)cc1	15µM	n	u	n	n	n
CCCCOc1ccc(C(=O)NCC2(c3ccc(OC)cc3)CCOCC2)cc1	n	u	u	n	n	n
Nc1ccc2nc3c(=O)n(CCc4ccccc4)c(=O)[nH]c3nc2c1	n	n	u	u	u	x
Cc1cc2ccc(=O)oc2cc1OC[C@@H](O)C(C)(C)O	n	n	n	x	n	x
O=c1c2cc3c(cc2n(Cc2cccc(F)c2)c(=O)n1Cc1nc(-c2ccccc2)no1)OCO3	n	x	n	x	x	x
O=c1cnc2cnc(Oc3ccccc3)nc2n1C[C@H]1CCCO1	n	n	u	x	u	x
CC1C(=O)N(Cc2ccc([N+](=O)[O-])cc2)c2ccccc2N1C(=O)c1c(F)cccc1F (stereo unspecified)	u	n	16µM	n	n	u
CCOC(=O)C1(CC2CC2)CCN(Cc2ccc3cccc(F)c3n2)CC1	21µM	n	16µM	n	n	u
CCOC(=O)c1cc(C)sc1NC(=O)c1ccc(Cl)s1	n	n	n	n	n	n
COc1ccc2[nH]c(=O)c(C(c3nnnn3C3CCCC3)N3CCN(Cc4ccc5c(c4)OCO5)CC3)cc2c1 (stereo unspecified)	25.9µM	n	u	u	n	u
Cc1ccc(NC(=O)COC(=O)c2ccc3c(c2)C(=O)N(CCc2ccccc2)C3=O)c(C)c1	u	n	6.5µM	n	n	n
Cn1c(=O)c(-c2ccc(Cl)cc2)nc2cnc(N3CCNCC3)nc21	10µM	n	16µM	x	n	x
Cc1cc(Cl)c(S(=O)(=O)Nc2ccon2)cc1OCC(=O)NC1CCCCC1	n	n	n	n	n	n
SMILES	TDP1 cell CPT	Gal4-VP16 FLuc	DT40 TDP1 no CPT	ELG1 repair inh	RORg inh	IL-1B inflam inh
CCc1cccc2cc(C(O)CNC(C)(C)C)oc12 (stereo unspecified)	x	n	x	x	n	x
CN(C)c1ccc(CNC(=O)Cn2ccc3cc(S(=O)(=O)N4CCCCCC4)ccc32)cc1	u	x	5.8µM	x	x	x
Cc1ccc(C2c3[nH]c4ccccc4c3C[C@H]3C(=O)N(c4ccccc4C(=O)NCCN4CCOCC4)C(=O)N23)cc1 (stereo partly specified)	n	n	n	u	n	n
Cc1ccc(C(=O)NCC(=O)OCC(=O)c2c(N)n(C)c(=O)n(C)c2=O)cc1C	n	x	n	n	x	n
COCc1cc(=O)[nH]c(Nc2nc3ccc(C)cc3o2)n1	4.61µM	3.16µM	4.61µM	u	4.47µM	n
CCOc1ccc(C(=O)NCCS(=O)(=O)N2CCN(c3ccccc3F)CC2)cc1OCC	n	x	u	x	x	x
O=C(CCc1ccccc1)Nc1nc2c(F)cc(F)cc2s1	u	u	13µM	u	n	n
COc1ccc(-c2nc(Cn3c(SCc4ccccc4F)nc4ccncc43)c(C)o2)cc1OC	18.4µM	x	20.6µM	x	x	x
CSc1ccc(CN(C)CC(=O)Nc2ccccc2Br)cc1	23.1µM	n	u	n	n	n
Cc1cc(C(=O)N/N=C/c2ccc(-c3cccc([N+](=O)[O-])c3)o2)n[nH]1	n	n	n	n	n	n
O=C(Nc1ccc(Cl)cc1)Nc1cccc(C(=O)O)c1	n	1.4µM	n	u	3.2µM	n
O=C(NCC1COc2ccccc2O1)c1ccc(F)c(S(=O)(=O)N2CCOCC2)c1 (stereo unspecified)	18.4µM	x	u	n	x	n
CN1CCN(c2ccc([N+](=O)[O-])cc2NC(=O)c2ccccc2Cl)CC1	n	n	n	n	n	n
Cc1cc(Cl)c(S(=O)(=O)NC2CCCCC2)cc1OCC(=O)Nc1nncs1	25.9µM	n	23.1µM	u	n	n
Cc1ccc(-n2ccc(=O)c(C(=O)Nc3ccc(S(=O)(=O)Nc4nccs4)cc3)n2)cc1	n	n	n	n	n	n
COc1ccc(C)cc1S(=O)(=O)N(CC(=O)Nc1cccc([N+](=O)[O-])c1)c1cc(C)cc(C)c1	n	u	u	n	u	n
O=C(COC(=O)CNC(=O)C1CCCCC1)NC1CC1	n	x	n	x	x	x
CCOC(=O)C1(CC2CC2)CCN(Cc2cn[nH]c2-c2cccc(F)c2)CC1	u	n	18µM	n	n	n
Cc1cc(C)c2nc(NC(=O)c3ccc([N+](=O)[O-])o3)sc2c1	n	n	n	u	n	u
COc1ccc(C(=O)Nc2nc3n(n2)C(c2ccc(F)cc2)C=C(c2ccc(Cl)cc2)N3)cc1 (stereo unspecified)	15µM	x	7.3µM	x	x	x
COc1ccc(CCNC(=O)c2ccc3c(c2)N(Cc2ccccc2Cl)C(=O)c2ccccc2S3)cc1OC	6.5µM	x	7.3µM	x	x	x
CC(C)(C)NC(=O)NC(=O)COC(=O)COc1ccc(Cl)cc1Cl	18.4µM	n	u	n	n	n
O=C(Nc1c(C(=O)N2CCN(c3ccccc3)CC2)oc2ccccc12)c1ccc(Br)o1	23.1µM	x	20.6µM	x	x	x
O=c1cc(CN2CCN(c3ccc(F)cc3)CC2)c2cc3c(cc2o1)CCCC3	18.4µM	n	u	n	n	n
NC(=O)c1ccc(NC(=O)CCCc2nc(-c3ccccc3Cl)no2)cc1	n	n	n	n	n	n

Compound activity deposited in PubChem by National Center for Advancing Translational Sciences (NCATS).
